Source: PubChem
Most compounds without a hit are left out; they make up all but 1.6% or so of the library.
BJeLR viability: BJeLR cell viability loss; inhibition, % (test concentration not listed); BJeLR (HRASV12) viability, CellTiter-Glo ATP luminescence, 48 h; AID 1554; actives 0.17% (n = 300,000); in the data active = inhibition above about 50%
ugtP null kill: compounds lethal to S. aureus RN4220 ugtP deletion mutant | OD600 growth, 16 h | actives 0.54% (n = 330,000) | growth inhibition, % (concentration not given with the values); in the data active = growth inhibition above about 68%;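 also: plate controls were untreated wells for no effect and antibiotic for full effect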
PfHsp40 rescue: compounds rescuing yeast from Plasmodium falciparum HSP40 toxicity. S. cerevisiae expressing PfHsp40, growth rescue, ATP luminescence. growth rescue, % at 12.5 µM. actives 0.68% (n = 340,000). AID 504582; in the data active = growth rescue above about 28%, passing the limit was not always enough;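 also: yeast W303a lacking pdr1 and pdr3 grown in galactose medium; growth measured after three days at 30 °C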
CCHF vOTU inh-1: blocks the CCHF virus ovarian tumor domain protease | CCHFV vOTU protease, Pep-AMC fluorescence | inhibition, % at 11.5 µM | actives 0.55% (n = 370,000); also: 0% = vehicle wells with enzyme and 100% = no enzyme wells
RN4220 kill: kills Staphylococcus aureus RN4220. S. aureus RN4220 growth, OD600, 16 h. inhibition, % (no concentration beside the values). actives 0.33% (n = 330,000); in the data active = inhibition above about 85%;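 also: plate controls were untreated cells for no effect and reference antibiotic for full effect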
CCHF vOTU inh-2: CCHFV vOTU protease inhibition, confirmation | AID 686976 | actives 17% (n = 1,900) | shares compounds with CCHF vOTU inh-1 | Recombinant CCHFV vOTU, Pep-AMC fluorescence | inhibition, % at 11.5 µM
* marks the source's active call; other numbers are inactive results. Rule as the data show it, unless noted: active = inhibition above about 30%; inactive = the rest.

How did CC(=O)c1ccc(NC(=S)Nc2cccc3cnccc23)cc1 do in these assays?
BJeLR viability: 2; ugtP null kill: 11; PfHsp40 rescue: 0; CCHF vOTU inh-1: 39*; RN4220 kill: 6; CCHF vOTU inh-2: 81*

What do the screens show for `COC(=O)C1(C(=O)OC)C[C@H](/C=C/c2ccccc2)N(Cc2ccccc2OC)[C@@H]1c1cccs1`?
CCHF vOTU inh-1: 13

Results for C[C@@H]1CN([C@H](C)CO)C(=O)c2cc(Br)cnc2O[C@H]1CN(C)C(=O)c1ccccc1 ?
CCHF vOTU inh-1: 34*; CCHF vOTU inh-2: -19

What do the screens show for `CCOc1ccc(-c2c(C(=O)NN=C(C)c3ccco3)nnn2-c2nonc2N)cc1`?
ugtP null kill: 8; RN4220 kill: 4

What do the screens show for `O=C1C(N2CCOCC2)=C(n2nnc3ccccc32)C(=O)c2ccccc21`?
BJeLR viability: 41; ugtP null kill: 8; PfHsp40 rescue: 0; CCHF vOTU inh-1: 104*; RN4220 kill: 23; CCHF vOTU inh-2: 98*

What do the screens show for `O=C1C=C(Nc2ccccc2O)c2ccccc2C1=O`?
BJeLR viability: -5; ugtP null kill: 71; PfHsp40 rescue: 74*; CCHF vOTU inh-1: 97*; RN4220 kill: 77; CCHF vOTU inh-2: 74*

What do the screens show for `CCCCCCCCN1C(=O)[C@@H](CC(=O)NCc2ccc(OC)c(OC)c2)C[C@@]2(C(=O)OC)C1=C[C@H](C(C)C)O[C@@H]2C1CC1`?
CCHF vOTU inh-1: 38*; CCHF vOTU inh-2: 11

How did O=C1C=C(O)c2[nH]c(=O)ccc2C1=O do in these assays?
PfHsp40 rescue: -1; CCHF vOTU inh-1: 95*; CCHF vOTU inh-2: 67*

What do the screens show for `COc1ccc(C(=O)Oc2cccc(C=NNC(N)=S)c2)cc1`?
ugtP null kill: 2; RN4220 kill: 6

Results for COc1ccc2ccccc2c1C1CC(=O)N2CN(C3CCCCC3)CSC2=C1C#N (stereo not drawn) ?
BJeLR viability: 1; ugtP null kill: -13; PfHsp40 rescue: 0; CCHF vOTU inh-1: 47*; RN4220 kill: -3; CCHF vOTU inh-2: 35*

How did COC(=O)c1cn(-c2ccccc2)nc1-c1ccncc1 do in these assays?
BJeLR viability: -5; ugtP null kill: 5; PfHsp40 rescue: -1; CCHF vOTU inh-1: 6; RN4220 kill: 1

What do the screens show for `COc1ccc(C(=O)CC(=O)C(=O)NCCc2cccc(C)c2)cc1`?
BJeLR viability: 5; ugtP null kill: -1; PfHsp40 rescue: 1; CCHF vOTU inh-1: 31*; RN4220 kill: 17; CCHF vOTU inh-2: -5

How did COc1ccc(Cc2c(Cl)ncnc2Cl)cc1 do in these assays?
BJeLR viability: 0; ugtP null kill: 4; PfHsp40 rescue: -1; CCHF vOTU inh-1: 4; RN4220 kill: 4

Results for Cc1ccc([C@H]2C(C(=O)O)=CC[C@@H](c3ccc(C)cc3)N2S(=O)(=O)c2ccc(C)cc2)cc1 ?
ugtP null kill: -6; PfHsp40 rescue: 0; CCHF vOTU inh-1: 27; RN4220 kill: 15

What do the screens show for `Cn1c2ccccc2c2cc(/C=N/NC(=O)c3cc(O)ccc3O)ccc21`?
BJeLR viability: -16; PfHsp40 rescue: 4; CCHF vOTU inh-1: 51*; CCHF vOTU inh-2: 64*

Results for CCOc1ccc(/C(O)=C2\C(=O)C(=O)N(CCN(C)C)C2c2cccc(OC)c2OC)cc1Cl (stereo not drawn) ?
BJeLR viability: 3; ugtP null kill: 3; PfHsp40 rescue: -1; CCHF vOTU inh-1: 30*; RN4220 kill: 2; CCHF vOTU inh-2: -9

What do the screens show for `O=C(N/N=C/c1ccc(Br)o1)/C(=C/c1ccc([N+](=O)[O-])cc1)NC(=O)c1ccccc1`?
BJeLR viability: 5; PfHsp40 rescue: -1; CCHF vOTU inh-1: 38*; CCHF vOTU inh-2: -5

What do the screens show for `Cc1ccc(NC(=O)c2ccccc2NS(=O)(=O)c2ccc(Cl)s2)cc1S(=O)(=O)N1CCOCC1`?
BJeLR viability: 17; ugtP null kill: 28; PfHsp40 rescue: 6; CCHF vOTU inh-1: 31*; RN4220 kill: 31; CCHF vOTU inh-2: 9

How did COc1cccc(C=NNc2nnc(C)n2N)c1O do in these assays?
ugtP null kill: -6; RN4220 kill: 3

What do the screens show for `CC(=NNc1nc(C(C)(C)C)cs1)c1ccc(O)cc1`?
ugtP null kill: -10; RN4220 kill: -3
